Inconclusive results are not listed. Calls of active or inactive are those of the source. Calls come from the whole dose curve; as a rule, active = well fitted inhibition curve with a large enough effect; inconclusive = small, poorly fitted or top-dose-only effect; inactive = no such curve, though single readings can be large or run the other way.
Test: NS1 protein of Zika virus - qHTS assay to identify small molecule inhibitors in human HEK 293 cells (AID 1347053); note: nearly all actives have a fitted effect of over 55% in size
Details: HEK293 ZIKV MR766 infection, NS1 TR-FRET, 24 h; series mostly up to 46.1 µM
Method in brief: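 TR-FRET signal from two anti-ZIKV NS1 antibodies quantified NS1 in HEK 293 cells 24 h after MR766 infection at MOI = 0.5; compounds were added 1 h before virus. Uninfected cells and infected cells defined the NS1 normalization range.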

SMILES	outcome
CCCSP(=O)(OCC)SCCC	inactive
CC12NC(Cc3ccccc31)c1ccccc12 (centres undefined)	inactive
C[N+]1(C)CCN(c2ccccc2)CC1	inactive
C[N+]1(C)C2CCC1CC(OC(=O)c1c[nH]c3ccccc13)C2 (centres undefined)	inactive

Reference: PubChem BioAssay (NCATS)
